Measurements published in PubChem BioAssay (Tox21).
Records with an inconclusive call do not appear. A call without a number means that no potency is given here. Activity calls are given as the source filed them. Calls come from the whole dose curve.
Potency is the fitted concentration of half-maximal effect.

These compounds were tested against 5-hydroxytryptamine receptor 2A (Homo sapiens) (UniProt P28223) (assay: 5-hydroxytryptamine receptor 2A (HTR2A) small molecule antagonists, cell-based qHTS assay (AID 1963586; note: nearly all actives have a fitted effect of over 45% in size)). Settings: HTR2A-CHO cells, DOI-induced calcium flux, fluorescence; series mostly up to 61.5 µM.
Sequence of 5-hydroxytryptamine receptor 2A (Homo sapiens) (P28223 whole entry, looked up): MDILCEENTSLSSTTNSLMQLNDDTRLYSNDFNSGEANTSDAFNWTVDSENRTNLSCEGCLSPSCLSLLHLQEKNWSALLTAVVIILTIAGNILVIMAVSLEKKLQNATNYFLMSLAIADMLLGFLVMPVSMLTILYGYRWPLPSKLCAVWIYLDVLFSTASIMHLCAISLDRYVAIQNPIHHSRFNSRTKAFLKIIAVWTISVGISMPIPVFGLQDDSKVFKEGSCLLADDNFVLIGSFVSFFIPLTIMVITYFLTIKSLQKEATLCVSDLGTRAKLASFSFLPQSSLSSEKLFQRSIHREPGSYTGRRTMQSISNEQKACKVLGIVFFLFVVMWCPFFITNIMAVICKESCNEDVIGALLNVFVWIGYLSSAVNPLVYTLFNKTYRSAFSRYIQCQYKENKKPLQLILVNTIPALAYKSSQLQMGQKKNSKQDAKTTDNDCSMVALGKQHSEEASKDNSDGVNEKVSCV
Source text: National Center for Advancing Translational Sciences [NCATS]
Division of Preclinical Innovation [DPI]
U.S. Environmental Protection Agency [EPA]
National Institutes of Environmental Health Sciences [NIEHS]
National Toxicology Program [NTP]
U.S. Food and Drug Administration [FDA]
The HTR2A receptor is a subtype of the 5-HT2 receptor that belongs to the serotonin receptor family and is a G protein-coupled receptor (GPCR). The HTR2A-CHO cell line stably expressing human 5-hydroxytryptamine receptor 2A (HTR2A) can be used for screening antagonists of interactions between 5-HT2 and its ligands. The HTR2A-CHO calcium flux assay is a homogeneous fluorescence-based assay for detecting the intracellular calcium level using FDSS kinetic plate reader system.
Tox21 Assay Protocol Summary:
HTR2A-CHO cells were dispensed at 2000 cells/3uL/well in 1536-well black-clear bottom plates using a Multidrop Dispenser. After the assay plates were incubated at a 37 C/5% CO2 incubator for 18 h, 3 uL of Dye Loading Buffer was transferred to the assay plate by a Flying Reagent Dispenser. The assay plates were incubated at 37 C for 1h. For antagonist mode, 23 nL of compounds dissolved in DMSO, positive controls or DMSO only was transferred to the assay plate by a pin tool. After 5 min incubation at room temperature, 1.5 uL of 4-Iodo-2,5-dimethoxy-alpha-methylbenzeneethanamine hydrochloride (DOI) at 4nM was added to each well. The fluorescence intensity in the plates was measured using FDSS 7000EX kinetic plate reader for 3 min at 1 sec intervals.
For OCC(CO)n1cnc(-c2ccc(F)cc2)c1-c1ccnc(Oc2ccccc2)n1, the Potency was “inactive”.
CCCCCCC1CCCC(=O)O1 (stereo not given) was tested, and the Potency was “inactive”.
With Cc1ccc2c(c1[N+](=O)[O-])C(=O)c1ccccc1C2=O the Potency was “inactive”.
With CC(C)(C)OC(=O)c1ccccc1C(=O)O the Potency was “inactive”.
CC(Cl)C(Cl)Cl (stereo not given) was tested, and the Potency was “inactive”.
For CC(C)(C)NCC(O)COc1cccc2c1CCC(=O)N2 (stereo not given), the Potency was “inactive”.
In the case of CN1CCN(C2=Nc3ccccc3Sc3ccc(Cl)cc32)CC1, the Potency is reported as 81.8 nM (active).
With CCCCOC(=O)C(C)Oc1ccc(Oc2ccc(C(F)(F)F)cn2)cc1 (stereo not given) the Potency was “inactive”.
In the case of Cc1ccc(OC(=O)c2ccccc2O)cc1, the Potency is reported as “inactive”.
In the case of O=C(OCC1CO1)C1CCCCC1C(=O)OCC1CO1 (stereo not given), the Potency is reported as “inactive”.
With CC(CN(C)C)C(C)(O)Cc1ccc(Cl)cc1 (stereo not given) the Potency was “inactive”.
For COc1ccc2[nH]c(S(=O)Cc3ncc(C)c(OC)c3C)nc2n1 (stereo not given), the Potency was “inactive”.
O=c1cc[nH]cc1 was tested, and the Potency was “inactive”.
For CCCc1ccc(O)c(OC)c1, the Potency was “inactive”.
In the case of CCc1nn(C2CCCCC2)c2cc(C3(C#N)CCC(C(=O)O)CC3)ccc12 (stereo not given), the Potency is reported as “inactive”.
Cn1c(=O)cc(Oc2ccc(F)cc2F)c2cnc(NCC(C)(C)O)nc21 was tested, and the Potency was “inactive”.
With CCc1cccc(C)c1N(C(=O)CS(=O)(=O)O)C(C)COC (stereo not given) the Potency was “inactive”.
In the case of c1ccc(-c2nn[nH]n2)cc1, the Potency is reported as “inactive”.
In the case of Cc1cccc(Oc2ccccc2)c1, the Potency is reported as 1 nM (active).
OCC(O)c1ccccc1 (stereo not given) was tested, and the Potency was “inactive”.
With C=CCSSCCC the Potency was “inactive”.
In the case of CCOC(=O)CC1(C)OCC(C)O1 (stereo not given), the Potency is reported as “inactive”.
With CCCCC/C=C/CC1CC(=O)OC1=O (stereo not given) the Potency was “inactive”.
For Cc1c(NC(C)C)c(=O)n(-c2ccccc2)n1C, the Potency was “inactive”.
CCCCCN(CCCCC)C(=O)C(CCC(=O)O)NC(=O)c1ccc(Cl)c(Cl)c1 (stereo not given) was tested, and the Potency was “inactive”.
For C=C(C)C(=O)OCC(O)CO (stereo not given), the Potency was “inactive”.
For CC(C)C(=O)OCC(C)(C)C(O)C(C)C (stereo not given), the Potency was “inactive”.
With O=C(O)CCCC[P+](c1ccccc1)(c1ccccc1)c1ccccc1 the Potency was “inactive”.
In the case of Cc1cccc([N+](=O)[O-])c1C(=O)O, the Potency is reported as “inactive”.
With Oc1ccc2c(c1)CCC2 the Potency was “inactive”.
CCOC(=O)/C=C/C(=O)OCC was tested, and the Potency was “inactive”.
N[C@@H](Cc1cc(I)c(O)c(I)c1)C(=O)O was tested, and the Potency was “inactive”.
For CCOc1ccc2ccccc2c1C(=O)N[C@@H]1C(=O)N2[C@@H]1SC(C)(C)[C@@H]2C(=O)O, the Potency was “inactive”.
Cc1ccsc1/C=C/C1=NCCCN1C was tested, and the Potency was “inactive”.
In the case of COCCCCCCCCOCCC[Si](C)(O[Si](C)(C)C)O[Si](C)(C)C, the Potency is reported as “inactive”.
With CC1CCc2c(N3CCC(O)CC3)c(F)cc3c(=O)c(C(=O)O)cn1c23 (stereo not given) the Potency was “inactive”.
With CC1OC(=O)C(C)OC1=O (stereo not given) the Potency was “inactive”.
For CCCCCOc1ccc(C2SC(=O)NC2=O)cc1OCC (stereo not given), the Potency was “inactive”.
For CC1(C)CC(O)CC(C)(C)N1, the Potency was “inactive”.
For CC/C=C(\C)C=O, the Potency was “inactive”.
